# Most compounds without a hit are left out; they make up all but 19% or so of the library.
# VP16 counter: Gal4-VP16 reporter inhibition counter-screen | AID 2546 | hit rate 3.5% among 310,000 | Drosophila S2 Gal4-VP16 UAS-luciferase, luminescence, 20 h | Potency, µM (doses to about 53.6 µM), for the others: at the top dose activity, negative = inhibition, actives largely listed as inhibitors;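 note: Gal4-VP16 expression switched on by copper sulfate through the metallothionein promoter; nearly all actives have a fitted effect of over 50% in size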
# TDP1 cell CPT: DT40-hTDP1 cell growth loss with CPT; chicken DT40 Tdp1-/-;hTDP1 cells + 20 nM CPT, ATP luminescence, 48 h; Potency, µM (series often up to 46.2 µM), without a hit: top-dose activity change, negative = growth inhibition, most hits filed as inhibitors; hit rate 12% among 420,000; AID 686979; note: nearly all actives have a fitted effect of over 55% in size
#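 Chicken DT40 Tdp1-/- cells stably complemented with human TDP1 were seeded at 400 cells/well in medium containing 20 nM camptothecin, exposed to pin-transferred compounds, and grown at 37 °C for at least 48 hr. Viability was read as ATP luminescence.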
# TDP1 inh: TDP1 (human) enzyme inhibition; Potency, µM (titrated, usually from 130 µM), for inactives: at the top dose activity change, negative = inhibition, hits mostly inhibitors; Q9NUW8; AID 485290; hit rate 0.28% among 350,000; recombinant TDP1, AlphaScreen DNA substrate cleavage; note: nearly all actives have a fitted effect of over 40% in size
#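 Signal: AlphaScreen proximity between streptavidin donor and anti-FITC acceptor beads on intact substrate. Reaction: Tdp1 1 nM, substrate 15 nM final, 5 min RT after 15 min compound preincubation.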
# TDP1 cell noCPT: qHTS for Inhibitors of human tyrosyl-DNA phosphodiesterase 1 (TDP1): qHTS in cells in absence of CPT | DT40 Tdp1-/- hTDP1 cells, no CPT, ATP luminescence, 48 h | Potency, µM (doses to about 46.2 µM), for inactives: at the highest dose activity change, negative = growth inhibition, usual class: inhibitors | hit rate 15% among 420,000; note: nearly all actives have a fitted effect of over 55% in size
#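 Chicken DT40 Tdp1-/- cells stably complemented with human TDP1 were seeded at 400 cells/well with DMSO in place of 20 nM camptothecin. After compound pinning, cells grew at least 48 hr at 37 °C; viability read by CellTiter-Glo luminescence.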
# RORgamma inh: inhibitors of mouse ROR gamma transcriptional activity; Potency, µM (series often up to 53.6 µM), inactives show at the top dose activity change, negative = inhibition, most hits filed as inhibitors; Drosophila S2 Gal4-RORgamma UAS-luciferase reporter, 20 h; P51450; hit rate 5.4% among 310,000; note: nearly all actives have a fitted effect of over 60% in size
# Target sequence (P51450 whole entry, looked up, the tested form may be a part): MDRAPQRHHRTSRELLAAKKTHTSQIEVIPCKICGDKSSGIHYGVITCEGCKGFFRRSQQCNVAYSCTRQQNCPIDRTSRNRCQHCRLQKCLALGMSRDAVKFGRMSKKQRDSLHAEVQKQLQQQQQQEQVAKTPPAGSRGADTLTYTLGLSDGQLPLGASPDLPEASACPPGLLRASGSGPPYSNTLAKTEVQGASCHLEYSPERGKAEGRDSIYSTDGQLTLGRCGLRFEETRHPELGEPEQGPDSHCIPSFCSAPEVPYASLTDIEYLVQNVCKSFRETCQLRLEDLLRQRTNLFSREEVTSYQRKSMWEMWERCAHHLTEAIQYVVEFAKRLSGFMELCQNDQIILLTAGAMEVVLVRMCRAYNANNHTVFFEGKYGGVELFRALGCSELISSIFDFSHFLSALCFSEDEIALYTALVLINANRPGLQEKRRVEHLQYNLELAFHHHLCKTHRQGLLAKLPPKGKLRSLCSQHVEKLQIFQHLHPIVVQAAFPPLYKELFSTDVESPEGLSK
#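 Compounds are pin-transferred onto Drosophila Schneider cells expressing a copper-inducible Gal4–ROR gamma transactivation domain fusion. After 1 hr, copper sulfate is added to 700 uM final; luciferase is read 20 hr later.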
# The depositor's hits bear a star; ? = inconclusive; . = no result given; [ ] = another dose, or the depositor's remark. Calls come from the whole dose curve; as a rule, active = well fitted curve in the direction sought with a large enough effect; inconclusive = small, poorly fitted or top-dose-only effect, or another doubt; inactive = no such curve, though single readings can be large; an effect the other way counts as inactive or inconclusive. % is set by controls: 0 for no effect and ±100 for the full control effect; potency is the fitted concentration of half-maximal effect.
SMILES,VP16 counter,TDP1 cell CPT,TDP1 inh,TDP1 cell noCPT,RORgamma inh
COc1ccc(-n2c(=O)c3c4c(sc3n(Cc3ccc(F)cc3)c2=O)CN(C(C)=O)CC4)c(OC)c1,.,21µM*,4%,13µM*,.
CC(=O)N1Cc2cc(C(=O)NCC(F)(F)F)nc(-c3cccc(-c4cccnc4)c3)c2[C@@H]1CCO,.,6.5µM*,.,5.8µM*,.
CSCC[C@H](NC(=O)COc1ccc(Cl)cc1)C(=O)N1CCC2(CC1)NCCc1[nH]cnc12,-2%,-9%,3%,-14%,-3%
CC1(C(=O)Nc2cccc3cccnc23)CCN1C(=O)CC1CC1 (stereo not given),.,-23%,.,-17%,.
CCN1CCN(c2nc3c(c(=O)[nH]c(=O)n3C)n2CCCSc2ncccn2)CC1,-1%,-11%,7%,-21%,-27%
CC1CC(=Cc2ccc([N+](=O)[O-])cc2)C(=O)O1 (stereo not given),.,1%,.,-19%,.
COc1ccc(C2NC(=O)NC(C)=C2[N+](=O)[O-])cc1 (stereo not given),15%,1%,.,17%,11%
COc1ccc(Cn2cc(CN3CCc4onc(-c5ccccc5OC)c4C3=O)nn2)cc1,.,0%,.,-3%,.
Nc1ccc(CCC(=O)N2CCCC2)cc1,3%,-23%,.,-7%,3%
CC(=O)Nc1ccc(NC(=O)COc2cccc3c2OC(C)(C)C3)cc1,12%,-16%,7%,-26%,-1%
COc1ccc(N(Cc2cccs2)C(=O)COc2ccc(C(C)C)cc2)cc1,.,23µM*,-13%,21µM*,.
CCN1C(=O)[C@H]2[C@@H](c3ccc(C(F)(F)F)cc3)N[C@]3(CCCN(Cc4ccccc4)C3=O)[C@H]2C1=O,.,21µM*,.,16µM*,.
COc1ccccc1Sc1nc(-c2ccccn2)ncc1OC,?,10µM*,6%,2.9µM*,7.9µM*
COc1ccc(-c2nc(SCC(=O)NC3CCCCC3)n[nH]2)cc1,5%,?,1%,?,7%
COc1cccc(CC(NC(C)=O)C(=O)NC2CCN(c3nnnn3-c3ccccc3)CC2)c1OC (stereo not given),6%,3%,-1%,4%,9%
O=C(c1cc(-c2ccccn2)nc2c(Cl)cccc12)N1CCN(C(=O)C2CCCO2)CC1 (stereo not given),-1%,-30%,4%,?,-19%
CSCCC(NC(=O)c1ccco1)C(=O)N1CCN(C(c2ccccc2)c2ccccc2)CC1 (stereo not given),.,23µM*,1%,16µM*,.
COc1ccccc1NC(=O)CN1CCC(C(=O)c2ccc(F)cc2)CC1,0%,?,4%,?,-2%
COCCNC(=O)c1ccc2nc(CCc3ccccc3)oc2c1,.,11%,5%,4%,.
C/C(=N\OCC(=O)Nc1ccc(F)c(F)c1F)c1cc2ccccc2o1,3%,-8%,0%,-16%,5%
O=C1CCCC(O)=C1C(C#Cc1ccccc1)C1=C(O)CCCC1=O,-2%,3.7µM*,5%,5.2µM*,30%
COc1ccc(C(CC(=O)N2CCCCC2)c2c(O)cc(OC)cc2OC)cc1 (stereo not given),23%,?,10%,?,?
O=C(Cc1ccccc1)NC(NC(=S)Nc1cc(Cl)ccc1Cl)C(Cl)(Cl)Cl (stereo not given),?,-26%,1%,23µM*,?
COc1ccccc1NC(=O)C1=C(C)Nc2nc(SCc3ccccc3F)nn2C1c1cccs1 (stereo not given),.,8.2µM*,6%,9.2µM*,.
COc1cc(C)c(N(C(C)=O)c2ccccc2)c(C)c1,-2%,-13%,0%,-30%,21%
SMILES,VP16 counter,TDP1 cell CPT,TDP1 inh,TDP1 cell noCPT,RORgamma inh
O=C(c1ccccc1)N(c1ccccc1)c1nccc2ccccc12,.,-18%,.,?,.
C[C@@H](C(=O)Nc1ccc2ccccc2c1)[C@H]1C[C@]1(C)[C@H](NC(=O)OCc1ccccc1)c1ccccc1,-9%,18µM*,0%,16µM*,25%
COc1ccc(C(=O)NCCc2cc3c(OC)ccc(OC)c3[nH]c2=O)cc1OC,?,?,6%,?,10%
Cc1ccc(C2CC(c3ccccc3OC(F)F)Nc3ncnn32)cc1 (stereo not given),.,-27%,1%,?,-1%[0.365 µM]
C[C@@H]1CN([C@@H](C)CO)S(=O)(=O)c2ccc(Br)cc2O[C@H]1CN(C)Cc1ccccc1F,.,15µM*,.,10µM*,.
O=c1[nH]c2ccccc2c(=O)c2ccccc12,.,-7%,.,-25%,.
COc1ccccc1-c1nc(C#N)c(N2CC(C)CC(C)C2)o1 (stereo not given),-14%,?,4%,18µM*,-29%
Cc1nn(C)c(Cl)c1CN1CCOc2ccc(CN3CCC(Oc4cccnc4)CC3)cc2C1,.,10µM*,.,8.2µM*,.
COCCNC(=O)C1(C)CCCN(CCC(=O)c2ccc(Br)cc2)C1 (stereo not given),.,5.8µM*,.,7.3µM*,.
COC(=O)Cn1c(=NC(=O)c2ccc(OC)cc2)sc2cc(OC)ccc21,-8%,?,-3%,9.2µM*,-16%
COc1ccccc1CNC(=O)N/C=C/c1ccc(Cl)cc1,7%,-2%,0%,-10%,23%
Cc1ccc(S(=O)(=O)N2CCCCC2)cc1C(=O)N(CCc1ccccc1)Cc1ccccc1,.,8.2µM*,-13%,10µM*,.
O=C(CCc1ccccc1)NNC(=S)NC(=O)c1ccccc1,?,7.3µM*,9%,15µM*,4.5µM*
COc1cc2c(cc1OC)C(COc1ccc3c(C)cc(=O)oc3c1)N(C(=O)C(C)C)CC2 (stereo not given),.,?,6%,13µM*,.
Cc1nc(Nc2ccccc2C(F)(F)F)sc1C(=O)N(C)C,6%,-2%,0%,?,?
Cc1ccccc1NC(=O)c1ccc([N+](=O)[O-])o1,-14%,?,4%,12µM*,-23%
CC(C)(C)SCCNC(=O)c1ccc(Cl)c([N+](=O)[O-])c1,-11%,?,-6%,16µM*,?
COc1ccc2nc(-c3ccccc3)[nH]c2c1,?,?,9%,?,14%
COc1ccccc1N1C(=O)CC(Sc2n[nH]c(-c3cccc(C)c3)n2)C1=O (stereo not given),5µM*,2.1µM*,1%,2.1µM*,2.8µM*
CCN(C(=O)CSc1nc2ccccc2n1Cc1cc(C)ccc1C)c1ccccc1,.,16µM*,1%,23µM*,.
O=C(CC1NC(=S)NC1=O)c1ccc(Cl)cc1 (stereo not given),-3%,-9%,-1%,-5%,-8%
CCOC(=O)c1cnc2ccc(OCC)cc2c1Nc1cc(Cl)c(OC)cc1OC,.,15µM*,-1%,26µM*,.

# Screening data: PubChem, National Center for Advancing Translational Sciences (NCATS)
